Laboratory results as given in PubChem BioAssay (Tox21).
Several values for one entry are separate records, joined by “and”; a condition that tells them apart may be missing. Equal entries are not always repeated. Results filed as inconclusive are left out. A structure can be active in one record and inactive in another. Activity calls are given as the source filed them. Unless noted, the call rests on the fitted dose curve; in most records, active means well fitted curve in the direction sought with a large enough effect in the repeat runs; inconclusive means weak or mixed curves; inactive means no such curve, though single readings can be large; an effect the other way counts as inactive or inconclusive.

Key:
[1] = qHTS assay to test for compound auto fluorescence at 535 nm (green) in HEK293 cells (AID 720680)
[2] = qHTS assay to test for compound auto fluorescence at 460 nm (blue) in HEK293 cell free culture (AID 720681); further: potency means the concentration at half of the fitted maximal effect
How it was run: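 Test compounds were pinned into cell-free culture medium (DMEM with 10% FBS) and fluorescence was read directly at Ex/Em 405/460 nm. Signals were expressed as fluorescence equivalents of triamterene, with DMSO vehicle as control.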

[3] = qHTS assay to test for compound auto fluorescence at 535 nm (green) in HEK293 cell free culture (AID 720682)
How it was run: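 Measurement is a direct plate read of green fluorescence (485 nm in, 535 nm out) after compound addition to serum-supplemented DMEM lacking cells, with fluorescein used to express intensities.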

[4] = qHTS assay to test for compound auto fluorescence at 590 nm (red) in HEK293 cell free culture (AID 720683)
How it was run: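 Tox21 10K library compounds were pinned into cell-free DMEM with 10% FBS and fluorescence was read at excitation 540 nm. Activity is expressed as Rose Bengal sodium equivalency.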

[5] = qHTS assay to test for compound auto fluorescence at 590 nm (red) in HepG2 cell free culture (AID 720684)
How it was run: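 Readout: intrinsic compound fluorescence at 590 nm emission after 540 nm excitation, scaled to Rose Bengal sodium. Matrix was cell-free MEM with 10% FBS; DMSO vehicle wells served as control.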

[6] = qHTS assay to test for compound auto fluorescence at 460 nm (blue) in HepG2 cell free culture (AID 720685); further: potency means the concentration at half of the fitted maximal effect
How it was run: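 Cell-free plates of MEM plus 10% FBS received 23 nL compound or DMSO vehicle; blue-channel (405/460 nm) intensity scored against triamterene as reference fluorophore.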

[7] = qHTS assay to test for compound auto fluorescence at 535 nm (green) in HepG2 cell free culture (AID 720686)
[8] = qHTS assay to test for compound auto fluorescence at 460 nm (blue) in HepG2 cells (AID 720687); further: potency means the concentration at half of the fitted maximal effect
How it was run: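 Cells (2,000/well in MEM with 10% FBS) attached overnight at 37 C, then were exposed to compound or DMSO for 1 hr at 37 C, 5% CO2. Fluorescence read at Ex/Em 405/460 nm, expressed as triamterene-equivalent signal.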

[9] = qHTS assay to identify small molecule antagonists of the glucocorticoid receptor (GR) signaling pathway - cell viability counter screen (AID 720693); further: nearly all actives have a fitted effect of over 55% in size; further: potency means the concentration at half of the fitted maximal effect
[10] = qHTS assay for identifying genotoxic compounds that show differential cytotoxicity against isogenic chicken DT40 cell lines with known DNA damage response pathways - wild type cell line (AID 743012); further: nearly all actives have a fitted effect of over 60% in size; further: potency means the concentration at half of the fitted maximal effect
How it was run: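 Endpoint: CellTiter-Glo luminescence, 30 min RT. Cells: wild type DT40, 300/well. Exposure: compounds in DMSO, 40 h, 37 C/5% CO2, after ~0.5 h pre-incubation.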

[11] = qHTS assay for identifying genotoxic compounds that show differential cytotoxicity against isogenic chicken DT40 cell lines with known DNA damage response pathways - Rev3 mutant cell line (AID 743014); further: nearly all actives have a fitted effect of over 55% in size; further: potency means the concentration at half of the fitted maximal effect
[12] = qHTS assay for identifying genotoxic compounds that show differential cytotoxicity against isogenic chicken DT40 cell lines with known DNA damage response pathways - Rad54/Ku70 mutant cell line (AID 743015); further: nearly all actives have a fitted effect of over 60% in size; further: potency means the concentration at half of the fitted maximal effect
[13] = biological target: Androgen receptor (Homo sapiens) (UniProt P10275); assay: qHTS assay to identify small molecule antagonists of the androgen receptor (AR) signaling pathway (AID 743035; active means well fitted inhibition curve with a large enough effect in the signal ratio in the repeat runs, not every such curve was filed as active; the % refers to the signal ratio; further: potency means the concentration at half of the fitted maximal effect)
Androgen receptor (Homo sapiens), sequence (P10275 whole entry, looked up): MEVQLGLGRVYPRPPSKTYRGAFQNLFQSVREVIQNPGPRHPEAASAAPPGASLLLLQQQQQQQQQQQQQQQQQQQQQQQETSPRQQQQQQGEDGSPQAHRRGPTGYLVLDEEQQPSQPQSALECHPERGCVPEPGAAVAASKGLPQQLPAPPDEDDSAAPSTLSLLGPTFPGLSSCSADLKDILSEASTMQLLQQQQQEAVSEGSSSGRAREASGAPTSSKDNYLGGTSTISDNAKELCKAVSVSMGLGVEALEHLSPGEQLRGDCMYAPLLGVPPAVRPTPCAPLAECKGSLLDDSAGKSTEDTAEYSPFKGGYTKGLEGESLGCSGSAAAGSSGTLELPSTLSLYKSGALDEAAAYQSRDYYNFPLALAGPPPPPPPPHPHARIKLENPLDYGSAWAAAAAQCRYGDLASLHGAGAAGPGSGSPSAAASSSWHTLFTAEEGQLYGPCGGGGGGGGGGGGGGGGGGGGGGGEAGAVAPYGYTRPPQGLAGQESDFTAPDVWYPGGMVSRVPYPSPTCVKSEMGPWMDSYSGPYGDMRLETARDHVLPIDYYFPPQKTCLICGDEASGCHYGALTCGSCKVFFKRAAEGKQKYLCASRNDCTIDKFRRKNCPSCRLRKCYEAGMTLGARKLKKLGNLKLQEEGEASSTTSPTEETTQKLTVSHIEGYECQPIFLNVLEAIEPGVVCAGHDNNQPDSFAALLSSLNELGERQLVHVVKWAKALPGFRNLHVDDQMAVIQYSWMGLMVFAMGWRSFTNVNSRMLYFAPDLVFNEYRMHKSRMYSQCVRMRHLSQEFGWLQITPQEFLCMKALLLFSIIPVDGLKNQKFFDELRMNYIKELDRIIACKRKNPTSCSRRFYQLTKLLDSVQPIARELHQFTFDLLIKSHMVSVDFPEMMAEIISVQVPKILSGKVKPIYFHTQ
How it was run: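 R1881 agonist challenge of a HEK293 UAS-beta-lactamase AR reporter line in the presence of compound (16 h, 37C); signal taken as FRET fluorescence after 2 h with LiveBLAzer B/G substrate at room temperature.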

[14] = biological target: Androgen receptor (Homo sapiens) (UniProt P10275); assay: qHTS assay to identify small molecule agonists of the androgen receptor (AR) signaling pathway using the MDA cell line (AID 743040; further: nearly all actives have a fitted effect of over 20% in size)
How it was run: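 Agonist activity is measured as luciferase luminescence in human MDA-kb2 cells whose MMTV reporter responds to both AR and GR. Compounds in DMSO incubate 16 h at 37C, 0% CO2, and ONE-Glo is read after 30 min.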

[15] = qHTS assay to identify small molecule antagonists of the androgen receptor (AR) signaling pathway using the MDA cell line - cell viability counter screen (AID 743041; further: nearly all actives have a fitted effect of over 45% in size; further: potency means the concentration at half of the fitted maximal effect)
How it was run: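 qHTS viability read-out; MDA-kb2 AR-luc; R1881-stimulated; 16 h exposure at 37C, 0% CO2; CellTiter-Fluor, 30 min; fluorescence intensity.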

[16] = biological target: Androgen receptor (Homo sapiens) (UniProt P10275); assay: qHTS assay to identify small molecule antagonists of the androgen receptor (AR) signaling pathway using the MDA cell line (AID 743042; further: nearly all actives have a fitted effect of over 55% in size; further: potency means the concentration at half of the fitted maximal effect)
How it was run: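 MDA-kb2 cells (human breast carcinoma, stably carrying an MMTV-luciferase reporter responsive to AR and GR) were plated at 3,000 cells/well and preincubated 5 hr at 37C, then given compound plus R1881 agonist for 16 h. ONE-Glo luminescence was read.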

[17] = qHTS assay to identify small molecule antagonists of the androgen receptor (AR) signaling pathway - cell viability counter screen (AID 743033; further: nearly all actives have a fitted effect of over 45% in size; further: potency means the concentration at half of the fitted maximal effect)
[18] = biological target: Glucocorticoid receptor (Homo sapiens) (UniProt P04150); assay: qHTS assay to identify small molecule agonists of the glucocorticoid receptor (GR) signaling pathway (AID 720691; active means well fitted activation curve with a large enough effect in the signal ratio in the repeat runs, not every such curve was filed as active; the % refers to the signal ratio); conditions: GR-bla HeLa, beta-lactamase reporter ratio, 18 h; activation: at 62.4 µM (top of the series)
Glucocorticoid receptor (Homo sapiens), sequence (P04150 whole entry, looked up): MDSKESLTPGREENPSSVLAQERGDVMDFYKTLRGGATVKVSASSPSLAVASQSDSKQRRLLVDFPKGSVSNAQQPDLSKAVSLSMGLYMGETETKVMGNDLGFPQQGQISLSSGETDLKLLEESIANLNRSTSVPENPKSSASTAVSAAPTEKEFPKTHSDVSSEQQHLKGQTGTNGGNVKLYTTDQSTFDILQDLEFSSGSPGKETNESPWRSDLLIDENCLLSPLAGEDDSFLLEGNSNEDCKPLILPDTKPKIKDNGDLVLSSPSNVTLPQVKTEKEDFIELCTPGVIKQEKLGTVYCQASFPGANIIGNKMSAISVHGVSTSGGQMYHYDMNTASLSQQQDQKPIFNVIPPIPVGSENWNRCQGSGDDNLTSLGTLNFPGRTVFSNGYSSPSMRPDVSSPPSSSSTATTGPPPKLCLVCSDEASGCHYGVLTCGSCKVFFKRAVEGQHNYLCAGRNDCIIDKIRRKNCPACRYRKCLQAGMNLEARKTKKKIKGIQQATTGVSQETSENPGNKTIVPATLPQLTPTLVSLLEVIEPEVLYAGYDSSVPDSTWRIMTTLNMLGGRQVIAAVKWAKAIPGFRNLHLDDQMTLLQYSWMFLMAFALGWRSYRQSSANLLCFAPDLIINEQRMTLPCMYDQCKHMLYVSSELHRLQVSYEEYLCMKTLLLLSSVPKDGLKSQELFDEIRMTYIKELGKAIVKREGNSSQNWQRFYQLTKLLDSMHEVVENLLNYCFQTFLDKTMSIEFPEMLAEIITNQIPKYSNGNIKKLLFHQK
How it was run: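 Measures GR pathway activation through a GRE-beta-lactamase reporter stably integrated in HeLa cells, with 18 h compound treatment at 37 C and fluorescence detection using a FRET substrate.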

[19] = biological target: Glucocorticoid receptor (Homo sapiens) (UniProt P04150); assay: qHTS assay to identify small molecule antagonists of the glucocorticoid receptor (GR) signaling pathway (AID 720692; active means well fitted inhibition curve with a large enough effect in the signal ratio in the repeat runs, not every such curve was filed as active; the % refers to the signal ratio)
How it was run: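 Tox21 10K library screened in concentration-response for blockade of dexamethasone (5 nM final)-induced GRE-bla reporter activity in HeLa cells; 18 h treatment, fluorescence read.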

[20] = biological target: Androgen receptor (Homo sapiens) (UniProt P10275); assay: qHTS assay to identify small molecule agonists of the androgen receptor (AR) signaling pathway (AID 743036; active means well fitted activation curve with a large enough effect in the signal ratio in the repeat runs, with a control signal flat, not every such curve was filed as active; the % refers to the signal ratio; further: potency means the concentration at half of the fitted maximal effect)
How it was run: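 Beta-lactamase under UAS control, stably integrated in HEK293 GripTite cells, reports receptor activation. After 16 h compound treatment, cells received FRET substrate for 2 h at room temperature before fluorescence reading.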

Measured: Potency
Tags describe the fitted curve by direction and shape or compound fluorescence and quenching.

CCCCCCCCCCCCCCCCCCNC(=O)OC1CCN(C(=O)OC[C@H](COC(=O)N(Cc2cccc[n+]2CC)C(=O)c2ccccc2OC)OC)CC1
inactive: [1] | [2] | [3] | [4] | [5] | [6] | [7] | [8] | [14]
active: [9] 16.9 µM | [10] 5.31 µM | [11] 6.68 µM | [12] 5.96 µM | [13] 10.7 µM | [15] 23.7 µM | [16] 13.3 µM

CCCCCCCCCC(=O)NO
inactive: [1] | [2] | [3] | [4] | [5] | [6] | [7] | [8] | [9] | [10] | [12] | [17]

CN1C(C(=O)Nc2ccccn2)C(=O)c2sc(Cl)cc2S1(=O)=O (stereo not drawn)
inactive: [1] | [2] | [3] | [4] | [5] | [6] | [7] | [8] | [9] | [12] | [17] | [15]

C=CC(N)CCC(=O)O (stereo not drawn)
inactive: [1] | [2] | [3] | [4] | [5] | [6] | [7] | [18] | [19] | [9] | [10] | [11] | [12] | [17] | [15]

CC(C)OC(=O)Nc1ccc2nc(-c3cscn3)[nH]c2c1
active: [11] 1.88 µM | [12] 2.37 µM | [13] 4.25 µM
inactive: [1] | [2] | [3] | [4] | [5] | [6] | [7] | [8] | [9] | [17] | [14] | [15] | [16]

COc1cc2c(cc1OC)[C@@H](Cc1cc(OC)c(OC)c(OC)c1)[N+](C)(CCCOC(=O)CC/C=C/CCC(=O)OCCC[N+]1(C)CCc3cc(OC)c(OC)cc3[C@H]1Cc1cc(OC)c(OC)c(OC)c1)CC2 (stereo partly drawn)
inactive: [1] | [2] | [3] | [4] | [5] | [6] | [7] | [8] | [9] | [11] | [12] | [17] | [15]

CCC(C)(C)c1ccc(CC(C)CN2C[C@@H](C)O[C@@H](C)C2)cc1 (stereo partly drawn)
inactive: [1] | [2] | [3] | [4] | [5] | [6] | [7] | [8] | [17]
active: [10] 0.841 µM | [11] 0.668 µM | [12] 0.841 µM

CCN1\C(=C/C=C/C=C/c2sc3ccccc3[n+]2CC)Sc2ccccc21
active: [9] 23.9 µM and 21.3 µM | [11] 237 nM and 841 nM | [12] 168 nM and 335 nM | [17] 2.68 µM and 8.49 µM | [15] 1.68 µM and 5.96 µM
inactive: [1] | [2] | [3] | [4] | [5] | [6] | [7] | [8]

COc1cc(NS(C)(=O)=O)ccc1Nc1c2ccccc2nc2ccccc12
active: [2] 12.6 µM | [6] 12.6 µM [fluorescent] | [8] 12.6 µM [fluorescent] | [10] 0.0596 µM | [11] 0.0668 µM | [12] 0.0084 µM | [13] 0.601 µM | [20] 10.7 µM
inactive: [1] | [3] | [4] | [5] | [7] | [14] | [15]

NC(=S)NS(=O)(=O)c1ccc(N)cc1
inactive: [1] | [2] | [3] | [4] | [5] | [6] | [7] | [8] | [9] | [11] | [12] | [17] | [15]

CN1CCN(CCCN2c3ccccc3Sc3ccc(C(F)(F)F)cc32)CC1
inactive: [1] | [2] | [3] | [4] | [5] | [6] | [7] | [8]
active: [10] 5.31 µM | [11] 2.11 µM | [12] 5.31 µM

CCCC(CCC)C(=O)OC1C[C@H]2CC[C@@H](C1)[N+]2(C)C (stereo partly drawn)
inactive and 13.3 µM (active): [11]
inactive: [1] | [2] | [3] | [4] | [5] | [6] | [7] | [8] | [10] | [12] | [17] | [15]

N=C(N)c1ccc(/C=C/c2ccc(C(=N)N)cc2O)cc1
inactive: [1] | [2] | [3] | [4] | [5] | [6] | [7] | [8] | [17] | [15]

C=C1[C@H](CO)[C@@H](O)C[C@@H]1n1cnc2c(=O)[nH]c(N)nc21
active: [10] 0.0237 µM | [11] 0.0237 µM | [12] 0.0335 µM
inactive: [1] | [2] | [3] | [4] | [5] | [6] | [7] | [18] | [19] | [9] | [17] | [20] | [14] | [15] | [16]

c1ccc2occc2c1
inactive: [1] | [2] | [3] | [4] | [5] | [6] | [7] | [8] | [15]
